# Bioassay records (PubChem)
# Hits are enriched below; roughly 8.1% of the tested compounds scored in any of these assays.
# Shh pathway inh – Hedgehog pathway signaling inhibitors, primary screen, luminescence, Shh-LIGHT2 cells, Gli-luciferase | Shh-LIGHT2 Gli-luciferase reporter, 30 h | inhibition, % (test concentration not listed) | 22,000 tested, 2.1% active | AID 2313, 2010;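 active means mean inhibition across valid replicates above about 65%, limit read from the data; inconclusive means mean under the limit, yet half or more replicates past it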;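 further: pathway switched on by Shh-conditioned medium diluted 1 in 25 in low serum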
# NOMO-1 viab – NOMO-1 AML cell viability reduction, primary screen, STK33 inhibitor project, CellTiter-Glo luminescence | NOMO-1 AML viability, 72 h | inhibition, % (test concentration not listed) | 37,000 tested, 7.5% active | AID 2330, 2010; in the data active means inhibition above about 80%; inconclusive means no clear call, values can overlap the other calls
# MITF inhib – inhibitors of MITF, primary screen, MITF inhibitor project, cell-based, luminescence; inhibition, % (test concentration not listed); AID 2240, 2010; TRPM1 promoter luciferase, 24 h; 37,000 tested, 0.28% active; in the data active means inhibition above about 85%; inconclusive means no clear call, values can overlap the other calls; inactive means below about 68%;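 further: human melanocyte line stably carrying TRPM1 promoter luciferase reporter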
# * marks the source's active call; other numbers are inactive results; ? = inconclusive; / = no result given.
SMILES,Shh pathway inh,NOMO-1 viab,MITF inhib
CCOC(=O)C1=C(C)NC(=S)NC1c1cc(I)c(OCC#N)c(OC)c1 (stereo not given),/,33.3,26.8
C[C@@H]1CN([C@@H](C)CO)C(=O)Cc2cc(NC(=O)Cc3cn(C)c4ccccc34)ccc2O[C@@H]1CN(C)Cc1ccc(Cl)c(Cl)c1,-19.9,107.3*,16.6
CC(CC(O)C1OC1(C)C)[C@@H]1CCC2(C)C3=CCC4C(C)(C)C(=O)CCC4(C)C3CC[C@@]12C (stereo not given in full),23.4,101.4*,59.9
NNC(=O)CNC(=O)c1ccccc1,-32.8,42.8,3.9
C[C@@H]1CN([C@H](C)CO)C(=O)c2cc(NC(=O)Cc3cn(C)c4ccccc34)ccc2O[C@H]1CN(C)Cc1ccc2c(c1)OCO2,/,23.8,12.4
COc1ccc(S(=O)(=O)Nc2ccc3c(c2)C(=O)N([C@H](C)CO)C[C@H](C)[C@H](CN(C)Cc2ccc(C(F)(F)F)cc2)OCCCC[C@@H](C)O3)cc1,/,105.2*,36.9
COc1cccc(NC(=O)CSc2nnc(-c3ccncc3)n2-c2ccc(C)cc2)c1,/,4.0,-8.0
C[C@H]1CN([C@@H](C)CO)C(=O)Cc2cc(NC(=O)Nc3ccccc3)ccc2O[C@H]1CN(C)Cc1ccc(Oc2ccccc2)cc1,-11.4,53.7,-4.4
C[C@H](CO)N1C[C@H](C)[C@H](CN(C)Cc2ccc(C(=O)Nc3ccccc3N)cc2)Oc2c(NS(=O)(=O)c3ccccc3)cccc2C1=O,/,138.8*,28.7
NC(=O)CSc1nc2ccccc2n1CC(=O)N1CCCCC1,/,32.5,-12.9
C[C@H]1CN([C@@H](C)CO)C(=O)c2cc(NC(=O)Nc3ccc(C(F)(F)F)cc3)ccc2O[C@H]1CN(C)S(=O)(=O)c1ccccc1,/,97.4*,16.8
O=C(Nc1sc2c(c1C(=O)NCc1cccnc1)CCCC2)c1ccc([N+](=O)[O-])cc1,/,8.9,48.3
Cc1sc(NC(=O)COc2ccccc2C(C)C)c(C(N)=O)c1C,/,37.1,15.4
C[C@@H]1CN([C@@H](C)CO)C(=O)c2cc(NC(=O)Cc3ccccc3)ccc2O[C@@H]1CN(C)Cc1ccc(-c2ccccc2)cc1,/,35.4,-1.4
COc1ccc(CN(C)C[C@H]2OCCCC[C@@H](C)Oc3ccc(NC(=O)Nc4ccc(F)cc4)cc3C(=O)N([C@H](C)CO)C[C@@H]2C)cc1,28.1,42.8,-7.9
COc1ccc(NC(=O)CCSc2nnc3scc(-c4ccc(C)cc4)n23)cc1,/,8.0,-5.9
COC(=O)c1ccccc1NC(=O)CN1CCN(C)CC1,/,-11.7,-7.3
COc1ccc(S(=O)(=O)N(C)CC(=O)Nc2cccc(Cl)c2C)cc1OC,/,3.4,17.6
C[C@@H]1CCCCO[C@@H](CN(C)C)[C@@H](C)CN([C@H](C)CO)C(=O)c2cc(NC(=O)c3ccccc3)ccc2O1,-4.1,122.6*,0.4
C[C@@H]1CN([C@@H](C)CO)C(=O)c2cccc(NC(=O)C3CCCCC3)c2O[C@@H]1CN(C)S(=O)(=O)c1ccc(Cl)cc1,-0.9,37.3,25.3
C[C@@H]1CN([C@H](C)CO)C(=O)Cc2cc(NS(=O)(=O)c3cccs3)ccc2O[C@H]1CN(C)Cc1ccc(Oc2ccccc2)cc1,45.1,88.5*,31.6
COCCCN=C1NS(=O)(=O)c2ccccc21,/,-2.3,-8.3
Cc1cc(C)c2oc(-c3ccc(C)c(NC(=O)COc4ccc(Cl)cc4)c3)nc2c1,/,20.5,23.9
C[C@@H]1CN([C@H](C)CO)C(=O)c2cccc(NC(=O)C3CC3)c2O[C@H]1CN(C)S(=O)(=O)c1ccc(Cl)cc1,6.3,13.9,-2.2
O=C1C(=O)N(CCCn2ccnc2)C(c2cccc(Br)c2)C1C(=O)c1ccco1 (stereo not given),/,-4.9,-1.2
SMILES,Shh pathway inh,NOMO-1 viab,MITF inhib
C[C@H](CO)N1C[C@H](C)[C@H](CN(C)Cc2ccc(C(=O)Nc3ccccc3N)cc2)Oc2ccc(N(C)C)cc2C1=O,/,110.6*,30.2
Cc1ccc(S(=O)(=O)N(C)c2ccc(C(=O)Nc3cccc(N(C)S(C)(=O)=O)c3)cc2)cc1,/,35.2,41.0
C[C@@H]1CN([C@@H](C)CO)C(=O)Cc2cc(NC(=O)CCCCCC(=O)Nc3ccccc3N)ccc2O[C@@H]1CN(C)Cc1ccc(Oc2ccccc2)cc1,/,139.6*,21.2
CCn1c(NCc2ccccc2O)nc2ccccc21,/,12.9,-55.4
COC(=O)c1cc(OC)c(OC)cc1NC(=O)COc1ccc(Cl)cc1Br,/,56.1,-15.5
C[C@@H]1O[C@@H](O[C@H]2[C@H](O)[C@@H](O[C@@H]3O[C@H](CO)[C@@H](O)[C@H](O[C@@H]4O[C@H](CO)[C@@H](O)[C@H](O)[C@H]4O)[C@H]3O)[C@H](O[C@H]3CC[C@@]4(C)C(=CC[C@@H]5C4CC[C@@]4(C)C5C[C@@H]5O[C@]6(CC[C@@](C)(CO[C@@H]7O[C@H](CO)[C@@H](O)[C@H](O)[C@H]7O)O6)[C@@H](C)[C@@H]54)C3)O[C@@H]2CO)[C@H](O)[C@H](O)[C@H]1O (stereo not given in full),69.6*,120.3*,6.0
COc1ccc(NC(=O)Nc2ccc3c(c2)CC(=O)N([C@@H](C)CO)C[C@H](C)[C@H](CN(C)Cc2ccncc2)O3)cc1,23.7,-0.2,-3.7
Cc1ccc(NC(=O)CSc2nnnn2C2CC3CCC2C3)cc1 (stereo not given),/,6.8,-28.7
C[C@@H]1O[C@@H](O[C@@H]2[C@@H](O)[C@H](OCCc3ccc(O)c(O)c3)O[C@H](CO[C@@H]3OC[C@](O)(CO)[C@H]3O)[C@H]2OC(=O)/C=C/c2ccc(O)c(O)c2)[C@H](O[C@@H]2OC[C@H](O)[C@H](O)[C@H]2O)[C@H](O)[C@H]1O,-21.9,24.6,-6.7
C[C@@H]1CN([C@@H](C)CO)C(=O)Cc2cc(NS(=O)(=O)c3ccc(Cl)cc3)ccc2O[C@@H]1CN(C)Cc1ccc(Cl)c(Cl)c1,14.1,123.8*,13.2
CCC(C)C(Nc1ncnc2c1oc1ccccc12)C(=O)O (stereo not given),/,-6.2,16.9
Cc1ccc(S(=O)(=O)N(C)C[C@H]2Oc3ccc(NC(=O)Nc4ccc(C(F)(F)F)cc4)cc3C(=O)N([C@@H](C)CO)C[C@H]2C)cc1,45.6,118.6*,99.9*
CC(C)=CCc1c(O)cc(O)c2c1OC(c1ccc(O)c(O)c1)CC2=O (stereo not given),33.3,/,/
COc1ccc(-c2cc(SCCN3CCOCC3)c(C#N)c(-c3ccccc3)n2)cc1,?,29.0,-11.5
C[C@@H]1CN([C@H](C)CO)C(=O)c2cccc(NC(=O)Nc3ccc4c(c3)OCO4)c2O[C@@H]1CN(C)Cc1ccc(Cl)c(Cl)c1,11.2,54.3,-16.3
C[C@@H]1O[C@@H](O[C@H]2CC[C@@]3(C)C(CC[C@]4(C)C3CC=C3C5CC(C)(C)CC[C@]5(C(=O)O[C@@H]5O[C@H](CO)[C@@H](O)[C@H](O)[C@H]5O)CC[C@]34C(=O)O)C2(C)C)[C@H](O)[C@H](O)[C@H]1O (stereo not given in full),-4.7,15.5,4.1
N#C/C(=C\c1ccc(O)c(O)c1)C(=O)NCCCc1ccccc1,86.1*,92.3*,2.5
CCOc1ccc(Cl)cc1S(=O)(=O)n1cnc2ccccc21,/,114.4*,32.9
C[C@@H]1CCCCO[C@@H](CN(C)Cc2ccc(C(=O)Nc3ccccc3N)cc2)[C@@H](C)CN([C@H](C)CO)C(=O)c2cc(NS(=O)(=O)c3ccc(Cl)cc3)ccc2O1,/,127.1*,15.6
CC(C)(C)c1ccc(S(=O)(=O)NCC(=O)Nc2cccc(Cl)c2)cc1,/,57.6,7.8
COCCCNC(=O)c1cc(-c2ccccn2)nc2ccc(Br)cc12,/,7.7,13.0
Cc1c(Br)c([N+](=O)[O-])nn1CC(=O)Nc1sc2c(c1C#N)CCCC2,/,28.5,42.6
COc1ccc(S(=O)(=O)N(C)CC(=O)Nc2ccccc2)cc1Cl,/,7.7,3.9
COC(=O)c1c(NC(=O)CSc2ccccn2)sc2c1CCC2,/,27.9,11.0
